# Measured values from PubChem BioAssay AID1362 (SRMLSC, 2008).
# The whole screen tested about 190,000 compounds, of which about 4,000 (2.1%) were called active. The sample holds actives, similar compounds and a random draw of the others, so the mix is not that of the screen. No stated cut-off is given here; in the data, active means inhibition above about 58%; inactive means the rest, inconclusive results apart; tested in S. cerevisiae.
# Assay: growth inhibition of WT strain, primary screen, mitochondrial fusion inhibitor project, WT and mutant strains, chemical genetic (AID 1362)
# Conditions: mitochondrial fusion phenotypic screen, at 10 µM
# [1] = WT strain, growth inhibition, stronger effect = higher value
Structure (SMILES),inhibition [1],inhibition (mutant strain inhibition)
CCOc1cc(N2CCOCC2)c(OCC)cc1NC(=O)c1cc(C)nc2ccccc12,-14.2% (inactive),-29.4%
CCc1ccc(-c2nn(-c3ccccc3)cc2CSC(=N)N)cc1,90.2% (active),35.6%
Cc1cc(=O)[nH]c(SCC(N)=O)c1C#N,59.8% (active),-65.4%
COc1ccc(Cl)cc1NC(=O)CN(C)Cc1ccc(OC)c(OC)c1,13.3% (inactive),10.6%
CCOC(=O)C1(C)NC(c2ccco2)C2C(=O)N(c3ccccc3)C(=O)C21 (configuration not stated),-2.53% (inactive),-16.9%
O=C(NCc1ccccn1)Nc1ccc(F)cc1,-29.6% (inactive),-0.93%
CCc1nnc(NS(=O)(=O)c2ccc(N=Cc3c(C)[nH]n(-c4ccc(C)cc4)c3=O)cc2)s1,40.8% (inactive),28.3%
CCOC(=O)C1CCN(c2ncnc3c2c(-c2ccccc2)cn3-c2ccc(C)cc2)CC1,14.7% (inactive),15.5%
COc1ccc(/C=C/C(=O)OCC(=O)Nc2cccc(Oc3ccccc3)c2)c(OC)c1,7.56% (inactive),8.13%
CSC(=S)N/N=C/c1c[nH]c2ccccc12,65.8% (active),13.3%
C=CCn1c(-c2ccc3[nH]c(C)c(C)c3c2)n[nH]c1=S,9.01% (inactive),0.81%
Cc1ccc(C)c(NC(=S)NNC(=S)Nc2ccc(C(C)C)cc2)c1,71.3% (active),24.5%
Cc1cc(C)c2nc(NC(=O)c3ccc4c(c3)OCO4)sc2c1,14.1% (inactive),-21.7%
CC(C)c1ccc2c(c1)c(SC(C)(C)C)c(CC(C)(C)C(=O)O)n2Cc1ccc(Cl)cc1,70.4% (active),23.5%
CCN(C(=O)CN1CCN(Cc2ccccc2)CC1)c1c(N)n(Cc2ccccc2)c(=O)[nH]c1=O,-4.65% (inactive),11.9%
CC/C(=N\NC(=S)NC(C)C)c1ccc(OC(F)F)cc1,32% (inactive),43.5%
CC(C)C1Nc2c(C(=O)O)cccc2C(Nc2ccccc2C(=O)O)C1(C)C (configuration not stated),-8.7% (inactive),-3.34%
CCc1ccc(Oc2nc([N+](=O)[O-])nn2C)cc1,3.07% (inactive),19%
Cc1cc(NS(=O)(=O)c2ccc(NC(=O)c3cccc(OC(F)F)c3)cc2)nc(C)n1,-7.81% (inactive),6.49%
c1ccc2c(NC3C4CC5CC(C4)CC3C5)nc(N3CCOCC3)nc2c1 (configuration not stated),69.3% (active),45.5%
COc1ccc(-c2nnc(SCC(=O)c3cccs3)o2)c(OC)c1,63.6% (active),-1.8%
COCCN(C(=O)C(C)C)c1nnc(-c2ccc(C(C)(C)C)cc2)s1,59% (active),10%

Structure (SMILES),inhibition [1],inhibition (mutant strain inhibition)
CSc1ccccc1NC(=O)CN(C)CC(=O)Nc1cccc(Br)c1,21.6% (inactive),-2.69%
CC[N+]1(CC)CC2=Cc3ccccc3CC2C1 (configuration not stated),0.67% (inactive),-6.63%
Cc1ccc2[nH]c(=O)c(CN(CC3COCCO3)C(=O)Nc3ccccc3C)cc2c1 (configuration not stated),-8.31% (inactive),8.92%
Cc1cccc(C2=N/C(=C/c3cccs3)C(=O)O2)c1,-7.49% (inactive),9.32%
OCC1(Cc2ccccc2)CCN(Cc2cc3ccccc3o2)CC1,24.3% (inactive),36.2%
Cc1ccc2c(c1)C1CN(C)CCC1N2C(=S)Nc1ccc(OC(F)F)cc1 (configuration not stated),17.8% (inactive),8.65%
O=C1c2ccccc2S(=O)(=O)N1CC(O)Cn1c2ccccc2c2ccccc21 (configuration not stated),84.5% (active),45.8%
Cc1occc1C(=O)N1CCCc2ccccc21,-3.43% (inactive),-8.66%
CCOC(=O)C(C)Sc1nc2ccccc2c(=O)n1CC1CCCCC1 (configuration not stated),21.8% (inactive),-3.67%
Cc1cccc(NC(=S)Nc2ccc(Cl)c(Cl)c2)c1,83% (active),83%
c1ccc(-c2cc(N3CCCCC3)c3ccccc3n2)cc1,36.4% (inactive),49.1%
CC1=NN(c2cccc(Cl)c2)C(=O)C12CC(C)=C(C)CS2 (configuration not stated),71.2% (active),49.2%
O=C(NCCN1CCOCC1)Nc1cccc(Cl)c1,-7.63% (inactive),-3.81%
O=C(O)Cc1ccc(NCc2ccccc2Cl)cc1,2.97% (inactive),-2.38%
CCc1ccc(OCC(=O)OCC(=O)c2c(N)n(C)c(=O)n(C)c2=O)cc1,-10.7% (inactive),-9.86%
c1ccc(CC2CCN(c3nc4ccccc4n4cnnc34)CC2)cc1,55.9% (inactive),25.1%
Cc1ccc(NC(=S)N/N=C2/CCCc3c(C)cc(C)cc32)cc1,23.1% (inactive),23.1%
OCC1(CCc2ccccc2)CCN(Cc2ccc3nsnc3c2)CC1,9.84% (inactive),25.4%
C=CCN(CC=C)CCOc1ccccc1[N+](=O)[O-],1.42% (inactive),1.87%
c1ccc(C2c3[nH]c4ccccc4c3CCN2Cc2cccn2-c2cccnc2)nc1 (configuration not stated),-2.92% (inactive),-2.59%
Cc1ccc(Cl)c(NC(=O)CN2CCN(C=O)CC2)c1,-7.62% (inactive),12.5%
CCNC(=S)N(CCc1c(C)[nH]c2ccc(C)cc12)Cc1ccco1,22.5% (inactive),-3.3%

Structure (SMILES),inhibition [1],inhibition (mutant strain inhibition)
Cc1cc2c(cc1C)[n+](C)cn2CC(O)COCC1CC=CCC1 (configuration not stated),0.89% (inactive),-7.37%
CC1CCN(C(=S)c2cccc(O)c2)CC1,-7.57% (inactive),21.7%
CCCCCNC(=O)c1cccnc1SCC(=O)Nc1ccccc1OC,-6.44% (inactive),-24%
Cc1nc(C)c(C(=O)N(c2ccc(C)c(C)c2)C(C(=O)NCc2ccco2)c2ccccc2)s1 (configuration not stated),16.8% (inactive),9.51%
O=C(CSc1nnc(-c2cccs2)n1-c1ccccc1)N1CCN(C(=O)c2ccco2)CC1,-17.6% (inactive),-21.2%
CC(C)(c1ccccc1)c1ccc(OCCN)cc1,79.8% (active),43.4%
CCCCN(CC)CCNC(=O)CCNC(=O)Cn1ccc2ccccc2c1=O,-12.2% (inactive),5.97%
Cc1ccc(C2CC(c3cccc(NS(C)(=O)=O)c3)=NN2S(C)(=O)=O)cc1 (configuration not stated),4.24% (inactive),6.73%
O=C(CC(O)(C(F)(F)F)C(F)(F)F)Nc1ccc(Cl)c(Cl)c1,84.6% (inactive),85.2%
CC(C)Oc1ccc(CCc2nnc(SCC(=O)O)n2-c2ccccc2)cc1,-10.3% (inactive),10.7%
Fc1ccc(COc2cccc(-c3n[nH]c(=S)o3)c2)cc1,-4.32% (inactive),-2.8%
CN(C)CCSc1nc(N)c2c3c(sc2n1)COC(C)(C)C3,-20.9% (inactive),-1.39%
CCNC(=S)NNC(=O)c1ccc2ncccc2c1,-18.5% (inactive),-0.98%
CC(C)(C)N(CC#CCC(O)(c1ccccc1)C1CCCC1)CCO (configuration not stated),-9.77% (inactive),-9.45%
O=C(Cc1ccccc1)NNC(=O)C1CCN(c2ncccn2)CC1,-17.4% (inactive),-9.74%
COC(=O)C1=C(C)N(C(C)c2ccccc2)C(=O)/C1=C\c1ccco1 (configuration not stated),58.3% (active),-4.58%
COc1ccc(CCc2nnc(CCC(=O)NCc3cnn(-c4ccccc4C)c3)o2)cc1,12.2% (inactive),7.75%
O=C(Nc1ccc(F)cc1)N1CCN(c2ccc(F)cc2)CC1,-9.94% (inactive),-0.68%
O=C(N/N=C/c1c(Cl)[nH]c2ccccc12)c1sc2ccccc2c1Cl,61.8% (active),41.3%
Brc1ccc2nc(N3CCCC3)sc2c1,14.9% (inactive),19.6%
COc1ccc(C)cc1NC(=O)c1ccc(-c2ccc(C(C)=O)cc2)o1,15.7% (inactive),5.74%
Cc1ccc(NC(=S)N(CCCN2CCC(C)CC2)Cc2ccco2)cc1,2.89% (inactive),13.6%

Structure (SMILES),inhibition [1],inhibition (mutant strain inhibition)
N#CC1(C#N)C(C(=O)C23CC4CC(CC(C4)C2)C3)C12CCOCC2 (configuration not stated),21.5% (inactive),11.6%
Cc1cc(C)n2nc(SCC(N)=O)nc2n1,1.11% (inactive),-5.58%
COc1ccccc1NC(=S)NC(=O)C(C)C,48% (inactive),2.93%
Cc1ccc(Cl)cc1NC(=S)N(CCN(C)C)Cc1cccs1,3.98% (inactive),13.3%
Cc1ccc(Nc2nnc(SCC(=O)c3cc4ccccc4o3)s2)cc1C,0.56% (inactive),20.2%
Nc1cc(C(F)(F)F)ccc1N1CCOCC1,-6.55% (inactive),-2.84%
C/C(=N/Nc1ccc(Cl)cc1)c1cnnc(-c2ccccc2)n1,9.51% (inactive),20.8%
O=C(Nc1ncccn1)c1cccs1,71.2% (active),28.9%
Cc1ccc(C(=O)N2CCCC(c3ccccc3)=N2)cc1,10.8% (inactive),2.44%
CC(=O)Nc1ccc(S(=O)(=O)N(C)c2ccc(OCC(=O)OCC(=O)N3CCCCC3)cc2)cc1,0.1% (inactive),-22.2%
CCN(CC)C(=O)Cn1cc(S(=O)(=O)CC(=O)NCc2ccc3c(c2)OCO3)c2ccccc21,-10.5% (inactive),4.73%
O=C(/C=C/c1ccccc1)N/C(=C/c1ccccc1)C(=O)Nc1ccccc1O,-8.09% (inactive),-0.03%
CN(C)CCCNC(=S)NCc1ccc(Cl)cc1,-0.46% (inactive),2.88%
CCN(CC)CC(=O)Nc1sc2c(c1C(=O)c1ccccc1C)CCC2,56.7% (inactive),9.28%
COc1ccccc1N1CCN(/N=C\C(Br)=C\c2ccccc2)CC1,15.4% (inactive),14.3%
CN1C2CCC1/C(=C\c1ccccc1Cl)C(=O)/C2=C\c1ccccc1Cl,60.7% (active),32.3%
CCC(=O)Nc1cc(C(F)(F)F)ccc1N1CCCC1,-15.6% (inactive),12.5%
COc1cc(SC#N)ccc1N=Cc1c(C)[nH]n(-c2ccc(C)cc2)c1=O,81.4% (active),11.6%
O=S(=O)(c1ccc2c(c1)OCCO2)N1CCc2ccccc21,-3.01% (inactive),-8.75%
Cn1nnnc1-c1cc(Cl)cc(Cl)c1,0.51% (inactive),21.3%
